# Measured values as given in PubChem BioAssay (NCI).
# Compounds without any hit were thinned out: in the full panel of roughly 83,000, 20% have a hit.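 Single-concentration screen, 48 h exposure, 96-well plates. Endpoint: percent growth. Below 10 = active.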 Unmarked numbers belong to inactive results. Activity calls are given as the source filed them.
# Tested on: CAKI-1 renal
# Assay: NCI-60 one-dose screen, 48 h (100 = growth as untreated, 0 = no growth, -100 = all killed)
# Conditions: 10 µM unless noted
row,Compound,growth
1,CN(C)c1ccc(C2Nc3ccccc3-n3cccc32)cc1 (configuration not stated),83.3%
2,Nc1nc2c(c3ncccc13)C(c1cccc(Br)c1)Cc1ncccc1-2 (configuration not stated),41.4%
3,O=[N+]([O-])c1cccc(-c2nc3sccn3c2-c2ccnc(NCCCNS(=O)(=O)c3ccc(F)cc3)n2)c1,9.79% (active)
4,COc1ccc(-n2c(C)nc3c(c(C)nn3-c3ccccc3)c2=O)cc1,34.4%
5,COc1ccc(-n2cc(-c3ccccc3)c3c(SCC(=O)N/N=C/c4ccc([N+](=O)[O-])cc4)ncnc32)cc1,89.7%
6,Nc1c(C(=O)Nc2ccccc2)sc2nc3c(cc12)CN(CCc1ccccc1)CC3,86.9%
7,CCOC(=O)c1c2ncccc2n2c(=O)n(-c3ccc(Cl)cc3)nnc12,73.9%
8,CCN(CC)CCCC(C)Nc1ccnc2c(OC)cccc12 (configuration not stated),101%
9,OC(c1cccc(C(F)(F)F)c1)c1cnccc1NC1CCCCCC1 (configuration not stated),40.4%
10,NC(=S)N/N=C/c1cc(-c2cccc(N)c2)ccn1,-9.57% (active)
11,COc1ccc(CCN2CCCn3c2nc2ccccc2c3=O)cc1,41.7%
12,O=C(/C=C\c1cccc([N+](=O)[O-])c1)c1ccccc1,84.4%
13,CCOC(=O)C(Cc1cc(I)c(O)c(I)c1)NC(=O)c1ccccc1 (configuration not stated),95.7%
14,COc1cc(C#N)cc(OC)c1OCCN(CCOc1c(OC)cc(C#N)cc1OC)S(=O)(=O)c1ccc(C)cc1,109%
15,CN1CCN(Cc2ccc(NC(=O)c3cncc(C#Cc4cncc5nccnc45)c3)cc2C(F)(F)F)CC1,22.2%
16,Nc1nc(-c2ccc(F)cc2)cc(-c2cnn(-c3ccccc3)n2)n1,86.2%
17,CC(=O)C1=C(O)C=C2Oc3c(C(=O)/C=C/c4ccccc4)c(O)c(C)c(O)c3[C@]2(C)C1=O,46.7%
18,COc1ccc(C/C(C)=C(\c2ccc(OCCN3CCCCCC3)cc2)c2ccc(OC(=O)C3CCCCC3)cc2)cc1,86.7%
19,O=[N+]([O-])c1cccc(-c2nc3sccn3c2-c2ccnc(NCCCNS(=O)(=O)c3ccc(Br)cc3)n2)c1,41.4%
20,CCOC(=O)/C=C/C(=O)[C@H](CC(C)C)NC(=O)[C@H](Cc1ccccc1)NC(=O)OCc1ccccc1,74.8%

row,Compound,growth
1,Cc1cc2cc3cc(C)c(N(C)C)cc3nc2cc1N(C)C,43.7%
2,C=C1CCC2C3(C)COC(C)(C)OC3CCC2(C)C1C/C=C1/C(=O)OCC1OC(C)=O (configuration not stated),19.3%
3,C=C1CC2(OC1=O)C(=O)N(CCCCCCCCCCCCN1C(=O)C3(CC(=C)C(=O)O3)c3ccccc31)c1ccccc12 (configuration not stated),80.2%
4,O=C1c2cccnc2C(=O)c2c1c(C(=O)OCCN1CCCCC1)c1ccccn21,2.16% (active)
5,COc1ccccc1N1CCN(CCn2c(=O)c3c(c4ccccc4n3C)n(C)c2=O)CC1,101%
6,C/C(=C(/c1ccc(O)cc1)c1ccc(OCCN(C)C)cc1)c1ccccc1,84.9%
7,CCOC(=O)c1c2c(n3ccc(NC(=O)CCN4CCOCC4)cc13)C(=O)c1ncccc1C2=O,21.5%
8,Cc1cc(=O)oc2cc(Oc3nc(-c4cccs4)cn4c(-c5cccs5)cnc34)ccc12,67.8%
9,CC(C)[C@@H]1CC[C@]2(C(=O)NCCCCN=C(N)N)CC[C@]3(C)[C@H](CC[C@@H]4[C@@]5(C)CCC(=O)C(C)(C)[C@@H]5CC[C@]43C)[C@@H]12,96.7%
10,Oc1cc(O)c2c(=S)cc(-c3ccc(Cl)cc3)oc2c1,76.5%
11,COc1ccc(-c2cn3c(-c4ccc(OC)cc4)cnc3c(Oc3ccc4c(C)cc(=O)oc4c3)n2)cc1,71.7%
12,CN1CCN(Cc2ccc(NC(=O)c3[nH]ncc3Nc3ccnc4ccsc34)cc2)CC1,59.3%
13,Nc1nc2ccc(-c3nc4ccc5[nH]ncc5c4c4c3CCC4)cc2s1,1.07% (active)
14,Oc1ccc2c(=S)cc(-c3ccc(Br)cc3)oc2c1O,65.8%
15,Clc1cccc(Nc2nc(Nc3cnc4ccccc4c3)c3[nH]cnc3n2)c1,59%
16,COc1ccc(-c2cc(NC(=O)Nc3ccc(O)cc3)no2)cc1,31.2%
17,CC(=O)CC(C)(C)c1ccc(Cl)cc1,90.2%
18,O=C1C2CC=CCC2C(=O)N1CNc1ccc(Cl)cc1 (configuration not stated),90.2%
19,CN1CCN(Cc2ccc(NC(=O)c3[nH]ncc3Nc3ncnc4c3CCC4)cc2)CC1,9.41% (active)

# Tested on: A498 renal
# Assay: as above
# Conditions: 10 µM unless noted
row,Compound,growth
1,CN(C)c1ccc(C2Nc3ccccc3-n3cccc32)cc1 (configuration not stated),113%
2,Nc1nc2c(c3ncccc13)C(c1cccc(Br)c1)Cc1ncccc1-2 (configuration not stated),-14.9% (active)
3,COc1ccc(-n2cc(-c3ccccc3)c3c(SCC(=O)N/N=C/c4ccc([N+](=O)[O-])cc4)ncnc32)cc1,108%
4,CCOC(=O)C(Cc1cc(I)c(O)c(I)c1)NC(=O)c1ccccc1 (configuration not stated),78.7%
5,COc1cc(C#N)cc(OC)c1OCCN(CCOc1c(OC)cc(C#N)cc1OC)S(=O)(=O)c1ccc(C)cc1,107%
6,CN1CCN(Cc2ccc(NC(=O)c3cncc(C#Cc4cncc5nccnc45)c3)cc2C(F)(F)F)CC1,21.4%
7,C=C1CC2(OC1=O)C(=O)N(CCCCCCCCCCCCN1C(=O)C3(CC(=C)C(=O)O3)c3ccccc31)c1ccccc12 (configuration not stated),59.5%
8,COc1ccccc1N1CCN(CCn2c(=O)c3c(c4ccccc4n3C)n(C)c2=O)CC1,109%
9,CCOC(=O)c1c2c(n3ccc(NC(=O)CCN4CCOCC4)cc13)C(=O)c1ncccc1C2=O,56.2%
10,Cc1cc(=O)oc2cc(Oc3nc(-c4cccs4)cn4c(-c5cccs5)cnc34)ccc12,64.4%
11,CC(C)[C@@H]1CC[C@]2(C(=O)NCCCCN=C(N)N)CC[C@]3(C)[C@H](CC[C@@H]4[C@@]5(C)CCC(=O)C(C)(C)[C@@H]5CC[C@]43C)[C@@H]12,111%
12,Oc1cc(O)c2c(=S)cc(-c3ccc(Cl)cc3)oc2c1,59.1%
13,Nc1nc2ccc(-c3nc4ccc5[nH]ncc5c4c4c3CCC4)cc2s1,-9.59% (active)
14,Clc1cccc(Nc2nc(Nc3cnc4ccccc4c3)c3[nH]cnc3n2)c1,60%
15,COc1ccc(-c2cc(NC(=O)Nc3ccc(O)cc3)no2)cc1,30.9%
16,CC(=O)CC(C)(C)c1ccc(Cl)cc1,108%
17,O=C1C2CC=CCC2C(=O)N1CNc1ccc(Cl)cc1 (configuration not stated),96.5%
18,CN1CCN(Cc2ccc(NC(=O)c3[nH]ncc3Nc3ncnc4c3CCC4)cc2)CC1,-21.7% (active)
